These results are taken from PubChem BioAssay (EPA / NIEHS).

Each structure is given as a SMILES string. Inconclusive results are not listed. More than one record can exist for a structure, and the calls need not agree. The source made the active and inactive calls. Rule for the calls, unless noted: active = hit-call score of the fitted dose curve at least 0.9, where 1 is the maximum; inconclusive = response in the unintended direction; inactive = score below 0.9.

Experiment [1] concerns the target zebrafish Thyroid Hormone Receptor alpha (TRa), thraa (gene 30670) (UniProt Q98867). Briefly: ATG_zfTRa_XSP2: Attagene TRANS-FACTORIAL Multi-Species (XSP1) HepG2 Assay for zebrafish Thyroid Hormone Receptor alpha (TRa) (AID 2283832).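 Note: actives raise zebrafish TRa-Gal4 reporter transcript above DMSO baseline.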 The procedure, abridged: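 Chimeric zebrafish TRa-Gal4 activity read in transfected human HepG2 as GAL4-UAS reporter transcripts, 24 h post-dose, via RT-PCR with labeled primer extension and capillary electrophoresis. Medium also carries 3 nM 6-alpha-fluorotestosterone and 1.5 nM norgestrel; DMSO baseline.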

The subject of experiment [2] is zebrafish Peroxisome Proliferator-activated Receptor gamma (PPARg), gene 557037. The experiment is described as follows: ATG_zfPPARg_XSP2: Attagene TRANS-FACTORIAL Multi-Species (XSP2) HepG2 Assay for zebrafish Peroxisome Proliferator-activated Receptor gamma (PPARg) (AID 2283833).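 Note: actives increase reporter signal over DMSO so AC50 reflects activation.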 The essentials: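 HepG2, transient MRTU transfection, 24 h compound; zfPPARg-GAL4 reporter mRNA by RT-PCR + capillary electrophoresis; gain-of-signal vs DMSO.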

The test system of experiment [3] is turtle Thyroid Hormone Receptor, alpha (TRa), gene 101949057. The experiment is described as follows: ATG_trTRa_XSP2: Attagene TRANS-FACTORIAL Multi-Species (XSP1) HepG2 Assay for turtle Thyroid Hormone Receptor, alpha (TRa) (AID 2283834).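 Note: hits raise reporter mRNA over the DMSO baseline so AC50 marks activators.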 The essentials:
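Multiplexed TRANS reporter assay; HepG2 carrying NR-Gal4 constructs treated 24 h. mRNA of the GAL4-UAS reporter quantified via labelled RT-PCR fragments on a genetic analyzer, vs DMSO negative control.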

Experiment [4] can be described thus: ATG_M_61_XSP2: Attagene TRANS-FACTORIAL Multi-Species (XSP2) HepG2 Assay for M61 Transcription Factor (Internal Marker) (AID 2283835; active = hit-call score of the fitted dose curve at least 0.9, where 1 is the maximum; inactive = score below 0.9;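 note: reporter mRNA of an internal background marker read by RT-PCR and capillary electrophoresis; active means a rise in signal above the DMSO baseline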). The essentials:
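Transient MRTU transfection of human HepG2; 24 h chemical dosing with 3 nM 6-alpha-fluorotestosterone + 1.5 nM norgestrel added for AR stimulation. RNA isolated, RT, PCR, FAM-labelled, HpaI cut, CE read. Positive direction vs DMSO.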

In experiment [5] the target is zebrafish Thyroid Hormone Receptor beta (TRb), thrb (gene 30607) (UniProt Q9PVE4). Briefly: ATG_zfTRb_XSP2: Attagene TRANS-FACTORIAL Multi-Species (XSP1) HepG2 Assay for zebrafish Thyroid Hormone Receptor beta (TRb) (AID 2283836). The essentials:
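Reporter transcripts measured by RT-PCR, 6-FAM labelling, HpaI digestion and capillary electrophoresis after 24 h chemical exposure. Human HepG2 cells carry an exogenous zebrafish TRb-GAL4 chimera; medium included 3 nM 6-alpha-fluorotestosterone plus 1.5 nM norgestrel.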

Experiment [6] addresses human Thyroid hormone Receptor beta (TRb), THRB (gene 7068) (UniProt P10828). Briefly: ATG_hTRb_XSP2: Attagene TRANS-FACTORIAL Multi-Species (XSP2) HepG2 Assay for human Thyroid hormone Receptor beta (TRb) (AID 2283840).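 Note: actives raise reporter mRNA so potency reflects agonist-like gain of signal.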 The procedure, abridged:
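Gain-of-signal reporter transcription, referenced to DMSO, was measured in transiently transfected HepG2 after 24 h exposure; labeled RT-PCR products were resolved by capillary electrophoresis. Assay medium included 3 nM 6-alpha-fluorotestosterone and 1.5 nM norgestrel.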

Experiment [7] relates to Sodium/Iodide Symporter (NIS), SLC5A5 (gene 6528). Briefly: CPHEA_Stoker_NIS_Inhibition_RAIU: CPHEA's Radioactive Iodide Uptake (RAIU) Assay for Sodium/Iodide Symporter (NIS) Inhibition, Stoker and Laws Labs (AID 2283841). The procedure, abridged:
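hNIS-HEK293T-EPA cells incubated 2 h at room temperature with compound (0.001–100 uM, 0.5% DMSO) and 329 pM final 125I in HBSS/10 mM HEPES, pH 7.4. Intracellular 125I counted; normalised to DMSO maximal uptake, triplicate, three biological replicates.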

A short description of experiment [8]: CEETOX_H295R_11DCORT_noMTC: CeeTox H295R High-throughput Steroidogenesis Assay for 11-Deoxycortisol (11DCORT), maximum tolerated concentration (MTC) filtered results only (AID 2283911; active = hit-call score of the fitted dose curve at least 0.9, where 1 is the maximum; inactive = score below 0.9). To be noted: actives raise or lower the signal. The procedure, abridged: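 Forskolin-primed (10 uM, 48 h) H295R adrenal cells are dosed for 48 h at 0.1% DMSO; medium 11-deoxycortisol is quantified by LC-MS/MS against a 7-point standard curve, with activity fitted in both directions versus DMSO.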

Experiment [9] in a line: CEETOX_H295R_OHPREG_noMTC: CeeTox H295R High-throughput Steroidogenesis Assay for OH-Pregnenolone (OHPREG), maximum tolerated concentration (MTC) filtered results only (AID 2283912; active = hit-call score of the fitted dose curve at least 0.9, where 1 is the maximum; inactive = score below 0.9). To be noted: actives raise or lower the signal. The essentials: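 H295R; 10 uM forskolin 48 h pre-stim; test cpd in DMSO (0.1% final) 48 h; media MTBE-extracted, HPLC-MS/MS for OH-pregnenolone; bidirectional fit vs DMSO; no MTC (MTT) filtering.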

A short description of experiment [10]: CEETOX_H295R_OHPROG_noMTC: CeeTox H295R High-throughput Steroidogenesis Assay for OH-Progesterone (OHPROG), maximum tolerated concentration (MTC) filtered results only (AID 2283914; active = hit-call score of the fitted dose curve at least 0.9, where 1 is the maximum; inactive = score below 0.9). Conditions: actives raise or lower the signal. The essentials:
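Medium hormone measured by reverse-phase C18 HPLC with positive electrospray MS/MS after MTBE liquid-liquid extraction. Cells had 48 h forskolin (10 uM) prestimulation, then 48 h chemical dosing. Gain or loss of signal fitted relative to DMSO baseline.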

Experiment [11] is described as follows: CEETOX_H295R_CORTISOL_noMTC: CeeTox H295R High-throughput Steroidogenesis Assay for Cortisol, maximum tolerated concentration (MTC) filtered results only (AID 2283916; active = hit-call score of the fitted dose curve at least 0.9, where 1 is the maximum; inactive = score below 0.9). Conditions: actives raise or lower the signal. The procedure, abridged:
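H295R human adrenal cells prestimulated 48 h with 10 uM forskolin, then exposed 48 h to chemical in 0.1% DMSO; cortisol in medium quantified by HPLC-MS/MS; bidirectional fit vs DMSO baseline, concentrations not MTT-filtered for MTC.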

Experiment [12] in a line: CEETOX_H295R_CORTIC_noMTC: CeeTox H295R High-throughput Steroidogenesis Assay for Corticosterone (CORTIC), maximum tolerated concentration (MTC) filtered results only (AID 2283917; active = hit-call score of the fitted dose curve at least 0.9, where 1 is the maximum; inactive = score below 0.9). To be noted: actives raise or lower the signal. The procedure, abridged: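 Corticosterone secreted into the medium was measured by reverse-phase C18 HPLC with tandem MS after MTBE extraction. Cells (H295R) had 48 h forskolin (10 uM) stimulation before 48 h chemical exposure; gain or loss of signal was fitted relative to DMSO.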

A short description of experiment [13]: CEETOX_H295R_DOC_noMTC: CeeTox H295R High-throughput Steroidogenesis Assay for DOC, maximum tolerated concentration (MTC) filtered results only (AID 2283918; active = hit-call score of the fitted dose curve at least 0.9, where 1 is the maximum; inactive = score below 0.9). Conditions: actives raise or lower the signal. The essentials:
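H295R cells prestimulated 48 h with 10 uM forskolin, then exposed 48 h to chemical in 0.1% DMSO. 11-Deoxycorticosterone in medium measured by MTBE extraction and HPLC-MS/MS; bidirectional fit vs DMSO, no MTC filter.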

Experiment [14] in a line: CEETOX_H295R_ESTRADIOL_noMTC: CeeTox H295R High-throughput Steroidogenesis Assay for Estradiol, maximum tolerated concentration (MTC) filtered results only (AID 2283919; active = hit-call score of the fitted dose curve at least 0.9, where 1 is the maximum; inactive = score below 0.9). To be noted: actives raise or lower the signal. The procedure, abridged:
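Readout: dansyl-derivatized estradiol quantified by LC-MS/MS in medium from H295R cells dosed 48 h (0.1% DMSO) following 48 h forskolin (10 uM) prestimulation. Gain or loss of signal fitted against DMSO; no MTC filtering applied.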

Experiment [15] can be described thus: CEETOX_H295R_PROG_noMTC: CeeTox H295R High-throughput Steroidogenesis Assay for Progesterone (PROG), maximum tolerated concentration (MTC) filtered results only (AID 2283920; active = hit-call score of the fitted dose curve at least 0.9, where 1 is the maximum; inactive = score below 0.9). Conditions: actives raise or lower the signal. The essentials:
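Readout: medium progesterone by MTBE extraction, reverse-phase C18 HPLC, ESI-positive MS/MS. Human H295R cells, 10 uM forskolin pretreatment 48 h, chemical 48 h in 0.1% DMSO. Gain or loss fitted against DMSO baseline.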

A short description of experiment [16]: CEETOX_H295R_ESTRONE_noMTC: CeeTox H295R High-throughput Steroidogenesis Assay for Estrone, maximum tolerated concentration (MTC) filtered results only (AID 2283921; active = hit-call score of the fitted dose curve at least 0.9, where 1 is the maximum; inactive = score below 0.9). Conditions: actives raise or lower the signal. The procedure, abridged: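 Estrone in spent medium, quantified by tandem MS following dansyl chloride derivatization, after 48 h chemical exposure (0.1% DMSO) of forskolin-prestimulated (10 uM, 48 h) H295R cells; concentrations not MTC-filtered, bidirectional fit against DMSO.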

Experiment [17] is described as follows: CPHEA_Stoker_NIS_Cytotoxicity: Cytotoxicity Assessment for CPHEA's Radioactive Iodide Uptake (RAIU) Assay for Sodium/Iodide Symporter (NIS) Inhibition, Stoker and Laws Labs (AID 2283897).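 For AC50: active means loss of ATP signal versus DMSO meaning cytotoxicity.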 The essentials: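 hNIS-HEK293T-EPA cells, human NIS expressed in HEK293T, treated 2 h with chemicals (0.001–100 uM, 0.5% final DMSO). ATP content read by CellTiter-Glo luminescence; loss of signal analysed relative to DMSO.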

In experiment [18] the target is human Thyroid hormone Receptor alpha (TRa), THRA (gene 7067) (UniProt P10827). Briefly: ATG_hTRa_XSP2: Attagene TRANS-FACTORIAL Multi-Species (XSP2) HepG2 Assay for human Thyroid hormone Receptor alpha (TRa) (AID 2283838). The procedure, abridged:
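Reporter transcripts were read by RT-PCR with fluorescent primer extension, HpaI digestion and capillary electrophoresis. These came from HepG2 cells carrying multiplexed TRa-Gal4 TRANS constructs, harvested 24 hours after dosing. The medium also held 6-alpha-fluorotestosterone (3 nM) and norgestrel (1.5 nM), and increases were fitted against DMSO.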

Experiment [19] addresses frog Thyroid hormone Receptor alpha (TRa), thra-a (gene 397942) (UniProt P15204). Briefly: ATG_frTRa_XSP2: Attagene TRANS-FACTORIAL Multi-Species (XSP2) HepG2 Assay for frog Thyroid hormone Receptor alpha (TRa) (AID 2283839).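 For AC50: AC50 reflects induction of frog TRa-driven reporter mRNA above DMSO baseline.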 The procedure, abridged:
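Chimeric frog TRα-GAL4 activity in human liver cells measures reporter transcript induction 24 h post-dose. Detection uses RT-PCR, HpaI-digested labelled products and fluorescence capillary electrophoresis; DMSO serves as negative control.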

Chain of zebrafish Thyroid Hormone Receptor beta (TRb), thrb (gene 30607) (Q9PVE4 whole entry, looked up, the tested form may be a part): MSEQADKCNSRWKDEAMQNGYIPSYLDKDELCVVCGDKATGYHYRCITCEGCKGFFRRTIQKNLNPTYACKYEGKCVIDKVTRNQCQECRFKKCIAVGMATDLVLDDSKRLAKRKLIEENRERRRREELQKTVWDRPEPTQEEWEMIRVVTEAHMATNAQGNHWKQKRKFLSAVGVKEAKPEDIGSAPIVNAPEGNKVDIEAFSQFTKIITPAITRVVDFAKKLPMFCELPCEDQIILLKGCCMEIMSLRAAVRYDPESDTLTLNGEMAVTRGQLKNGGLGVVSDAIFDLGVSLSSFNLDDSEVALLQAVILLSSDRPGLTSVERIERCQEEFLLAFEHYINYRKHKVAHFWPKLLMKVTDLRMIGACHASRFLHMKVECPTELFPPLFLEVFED
Chain of zebrafish Thyroid Hormone Receptor alpha (TRa), thraa (gene 30670) (Q98867 whole entry, looked up, the tested form may be a part): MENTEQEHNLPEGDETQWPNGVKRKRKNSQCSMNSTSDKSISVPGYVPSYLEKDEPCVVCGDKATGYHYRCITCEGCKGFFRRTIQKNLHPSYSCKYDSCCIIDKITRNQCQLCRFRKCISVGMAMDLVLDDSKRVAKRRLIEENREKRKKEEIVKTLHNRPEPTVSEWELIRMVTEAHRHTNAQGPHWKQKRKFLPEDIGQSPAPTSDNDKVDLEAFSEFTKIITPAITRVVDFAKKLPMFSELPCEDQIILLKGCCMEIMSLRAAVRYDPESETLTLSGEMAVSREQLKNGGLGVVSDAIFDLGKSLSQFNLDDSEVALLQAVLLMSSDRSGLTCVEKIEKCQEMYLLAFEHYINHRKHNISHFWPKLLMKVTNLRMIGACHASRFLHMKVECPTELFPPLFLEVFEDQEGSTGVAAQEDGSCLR
Chain of human Thyroid hormone Receptor alpha (TRa), THRA (gene 7067) (P10827 whole entry, looked up, the tested form may be a part): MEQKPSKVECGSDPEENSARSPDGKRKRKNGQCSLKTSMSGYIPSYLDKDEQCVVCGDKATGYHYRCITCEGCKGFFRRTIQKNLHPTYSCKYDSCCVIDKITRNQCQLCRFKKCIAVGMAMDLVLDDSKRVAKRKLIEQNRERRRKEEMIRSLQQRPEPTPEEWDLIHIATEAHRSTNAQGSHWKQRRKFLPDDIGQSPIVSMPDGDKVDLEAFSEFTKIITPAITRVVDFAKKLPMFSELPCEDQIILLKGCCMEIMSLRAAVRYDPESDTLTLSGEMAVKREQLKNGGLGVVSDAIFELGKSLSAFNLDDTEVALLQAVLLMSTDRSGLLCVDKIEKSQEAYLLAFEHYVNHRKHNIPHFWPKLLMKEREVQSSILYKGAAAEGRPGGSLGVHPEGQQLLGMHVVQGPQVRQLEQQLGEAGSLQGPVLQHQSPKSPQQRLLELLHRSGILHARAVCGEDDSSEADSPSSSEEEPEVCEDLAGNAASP
Chain of frog Thyroid hormone Receptor alpha (TRa), thra-a (gene 397942) (P15204 whole entry, looked up, the tested form may be a part): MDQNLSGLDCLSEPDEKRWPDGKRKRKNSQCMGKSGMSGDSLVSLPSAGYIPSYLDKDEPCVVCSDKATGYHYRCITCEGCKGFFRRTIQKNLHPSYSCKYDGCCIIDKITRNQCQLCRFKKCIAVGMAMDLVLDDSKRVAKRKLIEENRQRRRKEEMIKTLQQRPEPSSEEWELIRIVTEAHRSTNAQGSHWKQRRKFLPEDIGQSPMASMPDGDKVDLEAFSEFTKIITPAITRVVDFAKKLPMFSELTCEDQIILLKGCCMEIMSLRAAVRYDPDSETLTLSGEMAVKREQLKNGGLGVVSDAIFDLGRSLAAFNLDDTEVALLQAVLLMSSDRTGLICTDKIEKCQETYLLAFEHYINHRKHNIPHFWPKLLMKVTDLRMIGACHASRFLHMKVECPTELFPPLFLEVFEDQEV
Chain of human Thyroid hormone Receptor beta (TRb), THRB (gene 7068) (P10828 whole entry, looked up): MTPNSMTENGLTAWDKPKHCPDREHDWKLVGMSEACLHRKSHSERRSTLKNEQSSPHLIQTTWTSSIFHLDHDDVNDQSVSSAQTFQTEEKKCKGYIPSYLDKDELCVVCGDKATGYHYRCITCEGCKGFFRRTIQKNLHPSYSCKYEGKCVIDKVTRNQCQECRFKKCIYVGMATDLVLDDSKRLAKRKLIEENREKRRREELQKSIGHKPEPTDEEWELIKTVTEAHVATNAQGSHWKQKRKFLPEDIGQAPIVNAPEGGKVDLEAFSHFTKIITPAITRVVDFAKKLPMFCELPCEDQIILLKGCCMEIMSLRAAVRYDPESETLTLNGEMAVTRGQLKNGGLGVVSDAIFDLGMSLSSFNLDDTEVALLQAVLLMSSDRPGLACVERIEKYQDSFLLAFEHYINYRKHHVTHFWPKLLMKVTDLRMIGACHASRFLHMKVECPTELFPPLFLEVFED

Regarding `CO/C=C(/C(=O)OC)c1ccccc1Oc1cc(Oc2ccccc2C#N)ncn1`, the result in experiment [1], in experiment [2], in experiment [3], in experiment [4], in experiment [5] and in experiment [6] was inactive. Moreover, the result in [7] was inactive.
For the compound `COC(=O)c1ccccc1C(=O)OC`, the outcome in [8], in experiment [9], in experiment [10], in [11], in [12] and in experiment [13] was inactive. In addition, the call in [14], in experiment [15] and in experiment [16] was inactive.
Consider `CCOC(=O)CC(SP(=S)(OC)OC)C(=O)OCC` (stereo not given), for which the outcome in experiment [7] and in experiment [17] was inactive.
Take `CCCCNC(=O)OCC#CI`: the compound was classed as inactive in experiment [1], in experiment [2], in experiment [4], in experiment [18] and in [17]. For the same compound, the AC50 – broadly, the concentration giving half of the maximal activity seen – is 25.5 µM (active) in [3], 100 µM (active) in experiment [19] and 9.77 µM (active) in experiment [7].
In the case of `N#Cc1nn(-c2c(Cl)cc(C(F)(F)F)cc2Cl)c(N)c1S(=O)C(F)(F)F` (stereo not given), in experiment [7], the AC50 was 26.8 µM (active). Further, the outcome in [17] was inactive.
For `CCc1nn(C)c(C(=O)NCc2ccc(C(C)(C)C)cc2)c1Cl`, the figures for the AC50 in experiment [7] and in experiment [17] were 2.5 µM (active) and 9.92 µM (active), respectively.
With `CCCCOC(=O)c1ccccc1C(=O)OCCCC`, the compound was called inactive in experiment [2], in experiment [3], in experiment [5], in [18], in experiment [19] and in experiment [6]. Further, the result in [7], in experiment [17], in experiment [8], in [9], in experiment [10] and in experiment [11] was inactive. Moreover, the call in experiment [12], in experiment [13], in [14], in experiment [15] and in experiment [16] was inactive.
Turning to `N#Cc1cc(Br)c(O)c(Br)c1`, the result in experiment [17] was inactive.
Regarding `CC1COC(Cn2cncn2)(c2ccc(Oc3ccc(Cl)cc3)cc2Cl)O1` (stereo not given), the AC50 was 11.5 µM (active) in experiment [7] and 29 µM (active) in experiment [17].
